Consider 94 compounds from PMC4336329 (PLoS ONE, 2015).

Screen size: about 310,000 compounds; about 14,000 (4.5%) showed an effect of 50% or more. The effect is printed as a negative number. This is one part of a sample in which strong results are shown more often than they occur.
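Note: peak tail current of the secondary pulse compared with the same well before compound.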

For this assay, the target named is human ether-à-go-go-related gene (hERG) potassium channel (human, UniProt Q12809). In words: primary screen, population patch clamp on CHO cells stably expressing hERG; higher = less effect of the substance.
Chain of human ether-à-go-go-related gene (hERG) potassium channel (Q12809 whole entry, looked up): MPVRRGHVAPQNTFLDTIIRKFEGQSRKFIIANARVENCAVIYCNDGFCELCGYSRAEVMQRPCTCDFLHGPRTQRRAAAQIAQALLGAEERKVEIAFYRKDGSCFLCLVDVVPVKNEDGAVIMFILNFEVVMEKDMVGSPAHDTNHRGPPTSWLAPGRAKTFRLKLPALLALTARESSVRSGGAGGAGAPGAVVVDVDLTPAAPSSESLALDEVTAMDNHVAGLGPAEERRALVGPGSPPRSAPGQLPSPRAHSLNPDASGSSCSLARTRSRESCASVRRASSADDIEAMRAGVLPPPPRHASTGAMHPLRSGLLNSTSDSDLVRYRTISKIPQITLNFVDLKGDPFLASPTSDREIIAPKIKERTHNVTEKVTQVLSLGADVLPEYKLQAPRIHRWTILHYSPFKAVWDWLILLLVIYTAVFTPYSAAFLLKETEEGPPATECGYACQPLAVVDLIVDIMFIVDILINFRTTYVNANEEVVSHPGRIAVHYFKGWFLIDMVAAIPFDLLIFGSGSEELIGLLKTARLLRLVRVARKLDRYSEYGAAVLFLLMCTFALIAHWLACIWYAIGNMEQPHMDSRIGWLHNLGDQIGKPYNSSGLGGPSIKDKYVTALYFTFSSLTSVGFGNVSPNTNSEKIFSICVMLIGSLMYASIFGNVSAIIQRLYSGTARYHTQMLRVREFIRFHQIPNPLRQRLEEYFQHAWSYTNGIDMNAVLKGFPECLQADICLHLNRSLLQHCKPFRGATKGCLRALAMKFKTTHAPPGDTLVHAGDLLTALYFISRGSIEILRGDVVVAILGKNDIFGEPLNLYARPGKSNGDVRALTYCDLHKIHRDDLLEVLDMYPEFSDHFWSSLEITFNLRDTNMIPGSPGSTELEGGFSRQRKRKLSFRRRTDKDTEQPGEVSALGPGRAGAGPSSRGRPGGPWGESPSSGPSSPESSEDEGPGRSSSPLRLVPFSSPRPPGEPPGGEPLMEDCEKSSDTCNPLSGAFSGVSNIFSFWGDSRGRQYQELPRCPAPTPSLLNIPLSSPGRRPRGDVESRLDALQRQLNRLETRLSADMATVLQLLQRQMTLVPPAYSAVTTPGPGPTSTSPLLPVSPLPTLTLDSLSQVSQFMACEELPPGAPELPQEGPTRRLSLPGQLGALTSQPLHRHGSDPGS
Take `COc1ccc(OCc2cc(C(=O)N(C)CC3CCCCO3)no2)c(Cl)c1` (stereo not shown): the “hERG current change (%, negative = inhibition) at 10uM” value amounted to -17.4%.
`O=C(c1ccc(F)cc1)N1CCN(c2ccc([N+](=O)[O-])cc2-n2cccc2)CC1`: the “hERG current change (%, negative = inhibition) at 10uM” value is listed as -65%.
For `CCCc1cc(=O)[nH]c(SCC(=O)N(CC)C2CCS(=O)(=O)C2)n1` (stereo not shown) the value was 13.2%; for `CCc1ccc(C(=O)COC(=O)CNC(=O)Cc2ccccc2)cc1`, 0.382%; for `c1ccc(CCCCN2C(Nc3ccccc3)=NC[C@@H]2Cc2ccccc2)cc1`, -71.5%.
In the case of `COc1ccc(C2c3ccc4ccccc4c3Oc3ncn(CCO)c(=N)c32)cc1` (stereo not shown), the “hERG current change (%, negative = inhibition) at 10uM” value is recorded as -74.2%.
For the compound `O=S(=O)(O)c1cnccc1Nc1cccc(C(F)(F)F)c1`, the “hERG current change (%, negative = inhibition) at 10uM” value is 5.95%.
Turning to `Br.CCCCCN1C2=NCCN2c2ccccc21`, the “hERG current change (%, negative = inhibition) at 10uM” value was -71.4%.
For `Cn1c(=O)n(CC(=O)N2CCOCC2)c2ccccc21` the value was 3.76%; for `CC1CCCN(CCC(=O)Nc2ccc(Br)cc2)C1.Cl` (stereo not shown), -57.6%.
Regarding `CCC(=O)OC1(C)C(=O)C2=COC(c3ccc(OC)cc3)=CC2=C(Br)C1=O` (stereo not shown), the “hERG current change (%, negative = inhibition) at 10uM” value was 1.2%.
Take `CCOC(=O)C1CCCN(c2nc3ccccc3nc2C(C#N)C(=O)OCC)C1` (stereo not shown): the “hERG current change (%, negative = inhibition) at 10uM” value was -14%.
For `CN(C(=O)C1CCOC1)c1nnc(-c2cnccn2)s1` (stereo not shown) the value was 11.1%; for `CC#C[C@@H](CC)c1ccc2ccn(C)c2c1`, -4.51%.
For `COc1ccc(N(C(=O)CNC(=O)c2ccco2)C(C(=O)NC2CCCCC2)c2ccco2)cc1` (stereo not shown) the value was 8.58%.
As to `COC(=O)c1ccc(NC(=O)COc2cccc(-n3cnnn3)c2)cc1`, the “hERG current change (%, negative = inhibition) at 10uM” value is recorded as 6.77%.
For `CCN1CCN(C(=O)c2sc3nc(C)nc(N4CCC(C)CC4)c3c2C)CC1` the value was -8.16%; for `CCN(CC)CCCNC(=O)Cn1cnc2ccc(S(=O)(=O)N3CCC(C)CC3)cc2c1=O`, -0.31%.
For `COC(=O)c1ccc(-n2nnnc2SC)cc1` the value was 3.46%.
Regarding `CCN1CCN(CCCN(Cc2ccco2)C(=S)Nc2cccc(Cl)c2C)CC1`, the “hERG current change (%, negative = inhibition) at 10uM” value is recorded as -61.2%.
With `COC(=O)c1ccccc1NC1=C/C(=N\S(=O)(=O)c2ccc(C(=O)O)cc2)c2ccccc2C1=O`, the “hERG current change (%, negative = inhibition) at 10uM” value was -15.5%.
As to `Cc1ccc(C)c(Cn2nnc3c(=O)[nH]c(C4CCN(C(=O)c5cccs5)CC4)nc32)c1`, the “hERG current change (%, negative = inhibition) at 10uM” value is on record as -66.5%.
Take `COc1ccc(C2CC(c3cccs3)=NN2C(=O)CSc2nc(=O)n3cc(C)ccc3n2)cc1` (stereo not shown): the “hERG current change (%, negative = inhibition) at 10uM” value is given as -64.8%.
On to `CC(/C=C/c1ccccc1)=N\NC(=O)CNC(=O)c1ccccc1Cl`, for which the “hERG current change (%, negative = inhibition) at 10uM” value came out at 7.15%.
For `CC(C)Cn1c(N)c(C(=O)COC(=O)[C@@H]2CCCN2C(=O)c2cccs2)c(=O)n(C)c1=O` the value was -8.74%.
For the compound `NS(=O)(=O)c1ccc(CNC(=O)CC23CC4CC(CC(C4)C2)C3)cc1`, the “hERG current change (%, negative = inhibition) at 10uM” value amounted to -5.69%.
Consider `Cc1ccc(Oc2nc(CN3CCOCC3)nc3sc4c(c23)CCC(C)C4)cc1C` (stereo not shown), for which the “hERG current change (%, negative = inhibition) at 10uM” value is 7.99%.
On to `CCC(=O)/C=C1\Sc2ccccc2N1CC`, for which the “hERG current change (%, negative = inhibition) at 10uM” value is listed as -3.72%.
For `OC1CCCN(c2ncnc3c2nnn3Cc2c(F)cccc2Cl)C1` (stereo not shown) the value was 0.989%; for `Nc1c(C(=O)c2ccc(Cl)cc2)sc2c1c(=O)[nH]c(=O)n2-c1ccccc1`, -24.2%; for `Nc1nc(CN2CCN(c3ccccn3)CC2)nc(Nc2ccc(F)cc2)n1`, -67.4%.
As for `Cc1noc(/C=C/c2cccs2)c1S(=O)(=O)N1CCC(C(=O)NCCCN2CCC(C)CC2)CC1`, the “hERG current change (%, negative = inhibition) at 10uM” value is -83.7%.
With `Cc1cc(S(=O)(=O)N2CCOCC2)c(C)s1`, the “hERG current change (%, negative = inhibition) at 10uM” value is 9.26%.
For `C/C(=N\NC(=O)CCCNc1cccc(C)c1)c1ccncc1` the value was 0.987%; for `COc1ccc(/C=C2\SC(=O)N(CCC(=O)NCCCn3ccnc3)C2=O)cc1`, -43.2%.
For `O=C(O)C(=O)O.c1ccc(OCCCN2CCCC2)cc1` the value was -7.18%.
For `O=C(NCCN1C(=O)S/C(=C\c2ccccc2F)C1=O)C1CCN(S(=O)(=O)c2cccs2)CC1` the value was -57.2%; for `CCC(c1nnnn1Cc1ccccc1)N1CCN(C(=O)c2ccco2)CC1` (stereo not shown), -36.3%; for `O=C(CCn1cccn1)Nc1ccc(-c2ccno2)cc1`, 14.4%.
Turning to `O=C(NCC1CCCO1)C1CCCN(Cc2cnn(-c3ccccc3)c2-n2cccc2)C1` (stereo not shown), the “hERG current change (%, negative = inhibition) at 10uM” value is on record as -11.2%.
As to `C/C=C(\C)CN1CCC(n2nccc2NC(=O)CCOc2ccccc2)CC1`, the “hERG current change (%, negative = inhibition) at 10uM” value is -31.5%.
For `O=C1CC2(CCN(C(=O)c3ccccc3Br)CC2)Oc2ccccc21` the value was -76.9%.
For `c1ccc(-c2nc(NCc3ccco3)c3ccccc3n2)nc1` the value was -62.9%; for `COC(=O)c1cc(CSc2ncnc3sccc23)oc1C`, 16.6%.
For the compound `CC(Sc1nnc(C2CC2)n1C1CC1)C(=O)Nc1ccccc1C#N` (stereo not shown), the “hERG current change (%, negative = inhibition) at 10uM” value was -10%.
With `CN1CCN(C(=O)c2c(NC(=O)c3ccco3)sc3c2CCC(C(C)(C)C)C3)CC1` (stereo not shown), the “hERG current change (%, negative = inhibition) at 10uM” value is on record as -69.5%.
For `O=C(c1ccccc1)N1CCN(c2ccc([N+](=O)[O-])cc2-n2cccc2)CC1` the value was -54.5%.
As to `O=C(CSCc1ccccc1)Nc1ccc(S(=O)(=O)N2CCOCC2)cc1`, the “hERG current change (%, negative = inhibition) at 10uM” value is reported as -17.7%.
As to `CCN(CC)CCn1c2c(c(SCC(=O)Nc3cccc4ccccc34)nc1=O)CCC2`, the “hERG current change (%, negative = inhibition) at 10uM” value is reported as -62.7%.
For `CN1/C(=C/C=C(C#N)C#N)C(C)(C)c2ccccc21` the value was 14.7%; for `Brc1ccccc1CNCCc1ccc2c(c1)OCO2`, 0.404%; for `CC(C)C(=O)Nc1cccc(NC(=O)c2cc3ccccc3o2)c1`, -22%.
For `Cc1ccc(Sc2ccc(C(=O)N3CCOCC3)cc2[N+](=O)[O-])cc1`, the “hERG current change (%, negative = inhibition) at 10uM” value was found to be -32.3%.
For `CCCCN(C)CCNC(=O)c1cc(-c2cccnc2)nc2ccc(S(=O)(=O)N3CCC(C)CC3)cc12` the value was -35.5%.
For `COc1cccc(CN2CCN(CC(=O)NCCc3ccccc3)CC2)c1` the value was -11.8%.
As for `CC(C)(C)c1ccccc1OCC(=O)NCCC(=O)O`, the “hERG current change (%, negative = inhibition) at 10uM” value was determined as -7.3%.
Regarding `O=S(=O)(N/N=C\c1cn(-c2ccccc2)nc1-c1ccccc1)c1ccccc1`, the “hERG current change (%, negative = inhibition) at 10uM” value is recorded as 5.42%.
For the compound `COc1ccc(C[C@H]2CN3C(=NC[C@@H]3C(C)C)N2C[C@H](C)NC(=O)c2ccc(C)c(Br)c2)cc1`, the “hERG current change (%, negative = inhibition) at 10uM” value is listed as -74.5%.
For `Cc1c(NC(=O)C(C)OC(=O)c2ccc(Cl)nc2)c(=O)n(-c2ccccc2)n1C` (stereo not shown) the value was -2.18%.
For `CCOc1ccccc1CNC(=O)C1CCCN(c2nnc(C)c3c(C)n(-c4ccccc4)nc23)C1` (stereo not shown) the value was 4.08%.
For `Cc1nn(C)cc1C(C)NC(=O)c1cc(COc2cccc3cnccc23)on1` (stereo not shown) the value was 13.9%.
Consider `O=c1c2ccccc2nc2n1C(CSCc1ccc(Cl)cc1Cl)CS2` (stereo not shown), for which the “hERG current change (%, negative = inhibition) at 10uM” value is reported as -21.8%.
As to `COc1cccc(CN(C)CC(=O)NCc2ccccc2Cl)c1OC`, the “hERG current change (%, negative = inhibition) at 10uM” value is -7.66%.
For `CCC(=O)N1CCc2cc(S(=O)(=O)CCC(=O)NCCc3ccc(OC)c(OC)c3)ccc21`, the “hERG current change (%, negative = inhibition) at 10uM” value is -0.229%.
For `Oc1c(Br)cc(Br)cc1CN1CCN(Cc2ccccc2)CC1`, the “hERG current change (%, negative = inhibition) at 10uM” value is listed as -3.14%.
For `N#C/C(=N\Nc1ccc(Br)cc1)C(=N)N1CCOCC1` the value was -68.9%; for `COc1ccc(N2CCN(C(=O)Cc3ncc(C(F)(F)F)cc3Cl)CC2)cc1`, -51.9%.
Regarding `CCn1c(SCc2ccccc2)nc2ccccc2c1=O`, the “hERG current change (%, negative = inhibition) at 10uM” value is 2.76%.
With `CCCCn1cnc2c([nH]c3ccccc32)c1=O`, the “hERG current change (%, negative = inhibition) at 10uM” value is given as 15.7%.
For `COC(=O)c1cc(-c2ccccc2)n(CCN)c1C.Cl` the value was -3.56%.
Take `Fc1ccccc1NC(=S)NC1CCCC1`: the “hERG current change (%, negative = inhibition) at 10uM” value is listed as 14%.
For `O=C(OCC(=O)N(Cc1ccccc1)Cc1ccccc1)c1ccccc1NCCO` the value was -15.4%; for `O=C(COC(=O)c1cc([N+](=O)[O-])ccc1N1CCOCC1)NC1CCCCC1`, -30.7%; for `COc1cc(C2=NOC(C(=O)Nc3ccc4c(c3)OCO4)C2)cc(OC)c1OC` (stereo not shown), 16.6%.
For `O=CN1CCN(C(=O)Cc2ccc([N+](=O)[O-])cc2)CC1` the value was -25.6%.
Regarding `CCOC(=O)n1c(=O)n(Cc2ccc(Cl)cc2Cl)c2ccccc21`, the “hERG current change (%, negative = inhibition) at 10uM” value is recorded as -3.22%.
For `CC(C)CC1(C)N=C(c2ccccc2)C(=S)N1` (stereo not shown) the value was 8.32%; for `COc1ccc2c(c1)C(C)=CC(C)(C)N2C(=O)Nc1ccccc1`, -14.9%.
For `O=C(NC(Cc1c[nH]c2ccccc12)C(=O)OCC(=O)c1cccc2ccccc12)c1cccs1` (stereo not shown) the value was 0.359%.
On to `Cc1ccc(C(=O)N2CCOCC2)cc1Cl`, for which the “hERG current change (%, negative = inhibition) at 10uM” value is 2.91%.
`Cc1ccccc1OCC(O)CN1C(=O)c2ccccc2C1=O` (stereo not shown): the “hERG current change (%, negative = inhibition) at 10uM” value was 4.28%.
Turning to `CCCC(=O)Nc1ccc2oc(-c3ccncc3)nc2c1`, the “hERG current change (%, negative = inhibition) at 10uM” value was 5.92%.
For `Cc1ccc(CN2C(=O)CNC2=S)cc1` the value was 9.68%.
For `CCCC(O)(CCC)C(=O)NNc1ccccc1` the value was 12.4%; for `COC(=O)c1sccc1-n1cccc1C(=O)C(=O)N1CCOCC1`, -78.3%.
For `Cc1nn(C(C)C(=O)NCCCc2ccccc2)c(=O)c2nn(-c3ccccc3)c(C)c12` (stereo not shown) the value was -20%; for `Cc1ccc(/C=C(\C#N)C(=O)NCc2ccco2)o1`, 3.84%.
Take `CCOC(=O)CC(=O)Nc1ccsc1C(N)=O`: the “hERG current change (%, negative = inhibition) at 10uM” value is recorded as 15.9%.
Turning to `O=c1c2ccccc2ncn1-c1ccc(Br)cc1[N+](=O)[O-]`, the “hERG current change (%, negative = inhibition) at 10uM” value was -61.4%.
Consider `O=C1CN(C(=O)C2CC2)c2ccccc2N1`, for which the “hERG current change (%, negative = inhibition) at 10uM” value stood at -15.8%.
For `COC(=O)c1nc2nc(C)cc(=O)n2[nH]1` the value was 20.2%.
Turning to `OCCC1CN(Cc2ccccc2O)CCN1CCc1ccccc1` (stereo not shown), the “hERG current change (%, negative = inhibition) at 10uM” value is -35.6%.
For the compound `O=C(c1cc(-c2ccc(O)cc2)on1)N1CCCc2ccccc21`, the “hERG current change (%, negative = inhibition) at 10uM” value was determined as -29.5%.
For `CCOc1ccccc1C(=O)NC1CC2CCCC(C1)N2Cc1ccccc1` (stereo not shown) the value was -54.5%.
